About 8,800 targets were measured; listed, in parts, are those with a hit and a random draw of the rest. About 0.5% of all pairs of compound and target were hits.
Assays:
Experiment in all cases: log2 fold change, soluble protein after heating vs DMSO (PISA); higher = thermal stabilisation; K562 lysate, 10 uM; active = over 0.2 and 3.5 SD of the protein, either way, in both replicates (recomputed)
lapatinib = compound: CS(=O)(=O)CCNCc1ccc(-c2ccc3ncnc(Nc4ccc(OCc5cccc(F)c5)c(Cl)c4)c3c2)o1 [lapatinib]
In short: (§1)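 The values are log-two fold changes in thermal stability compared with solvent controls and come from duplicates. They were obtained by TMTpro 16plex LC-MS/MS, with channel sums equalised, on the supernatant after 21,000xg for 90 min. That supernatant came from crude K562 extract at 1 mg/mL protein treated with 10 μM compound for 30 min, heated for 3 min across 48°C-58°C, pooled and brought to 0.5% NP-40 at 4°C.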

pictilisib = compound: CS(=O)(=O)N1CCN(Cc2cc3nc(-c4cccc5[nH]ncc45)nc(N4CCOCC4)c3s2)CC1 [pictilisib]
In short: as §1

crizotinib = compound: C[C@@H](Oc1cc(-c2cnn(C3CCNCC3)c2)cnc1N)c1c(Cl)ccc(F)c1Cl [crizotinib]
In short: as §1

[1] = compound: C[C@H](C1=CC=C(C=C1)C(=O)NC2=C3C=CNC3=NC=C2)N
In short: as §1

duvelisib = compound: C[C@H](Nc1ncnc2nc[nH]c12)c1cc2cccc(Cl)c2c(=O)n1-c1ccccc1 [duvelisib]
In short: as §1

gandotinib = compound: Cc1cc(Nc2cc(CN3CCOCC3)c3nc(C)c(Cc4ccc(Cl)cc4F)n3n2)n[nH]1 [gandotinib]
In short: as §1

tozasertib = compound: Cc1cc(Nc2cc(N3CCN(C)CC3)nc(Sc3ccc(NC(=O)C4CC4)cc3)n2)n[nH]1 [tozasertib]
In short: as §1

doramapimod = compound: Cc1ccc(-n2nc(C(C)(C)C)cc2NC(=O)Nc2ccc(OCCN3CCOCC3)c3ccccc23)cc1 [doramapimod]
In short: as §1

bafetinib = compound: Cc1ccc(NC(=O)c2ccc(CN3CC[C@H](N(C)C)C3)c(C(F)(F)F)c2)cc1Nc1nccc(-c2cncnc2)n1 [bafetinib]
In short: as §1

[2] = compound: Cc1cccc(CC(=O)N2CCc3c2ccc(-c2cn(C)c4ncnc(N)c24)c3F)n1
In short: as §1

nilotinib = compound: Cc1cn(-c2cc(NC(=O)c3ccc(C)c(Nc4nccc(-c5cccnc5)n4)c3)cc(C(F)(F)F)c2)cn1 [nilotinib]
In short: as §1

[3] = compound: Cc1nc(Nc2n[nH]c3c2CN(C(=O)N[C@H](CN(C)C)c2ccccc2)C3(C)C)c2sccc2n1
In short: as §1

dasatinib = compound: Cc1nc(Nc2ncc(C(=O)Nc3c(C)cccc3Cl)s2)cc(N2CCN(CCO)CC2)n1 [dasatinib]
In short: as §1

[4] = compound: Cc1ncc(-c2ccnc(Nc3ccc(S(C)(=O)=O)cc3)n2)n1C(C)C
In short: as §1

[5] = compound: Cn1cc(-c2ccc3c(c2)CCN3C(=O)Cc2cccc(C(F)(F)F)c2)c2c(N)ncnc21
In short: as §1

quisinostat = compound: Cn1cc(CNCC2CCN(c3ncc(C(=O)NO)cn3)CC2)c2ccccc21 [quisinostat]
In short: as §1

tipifarnib = compound: Cn1cncc1[C@@](N)(c1ccc(Cl)cc1)c1ccc2c(c1)c(-c1cccc(Cl)c1)cc(=O)n2C [tipifarnib]
In short: as §1

[6] = compound: NC(=O)Nc1cc(-c2cccc(F)c2)sc1C(=O)N[C@H]1CCCNC1
In short: as §1

[7] = compound: NC(=O)c1cnc(N[C@@H]2CCCC[C@@H]2N)nc1Nc1cccc(-n2nccn2)c1
In short: as §1

[8] = compound: NC1(c2ccc(-c3nc4ccn5c(=O)[nH]nc5c4cc3-c3ccccc3)cc2)CCC1
In short: as §1

Measured: log2 fold change

VAMP2 (UniProt P63027)
inactive: lapatinib 0.045 | pictilisib -0.05 | crizotinib 0.105 | [1] 0.062 | duvelisib 0.051 | gandotinib -0.057 | tozasertib 0.074 | doramapimod -0.083 | bafetinib -0.002 | [2] -0.147 | nilotinib -0.034 | [3] 0.034 | dasatinib 0.002 | [4] 0.066 | [5] -0.009 | quisinostat 0.262 | tipifarnib 0.041 | [6] -0.027 | [7] 0.019 | [8] 0.067

WDR24 (UniProt Q96S15)
inactive: lapatinib -0.004 | pictilisib 0.104 | crizotinib -0.006 | [1] -0.072 | duvelisib 0.004 | gandotinib 0.072 | tozasertib 0.065 | doramapimod -0.166 | bafetinib -0.134 | [2] 0.125 | nilotinib 0.124 | [3] -0.09 | dasatinib -0.072 | [4] 0.05 | [5] -0.022 | quisinostat -0.013 | tipifarnib -0.096 | [6] 0.038 | [7] 0.04 | [8] -0.002

ZDHHC18 (UniProt Q9NUE0)
inactive: lapatinib 0.029 | pictilisib 0.078 | crizotinib -0.023 | [1] -0.017 | duvelisib 0.013 | gandotinib -0.149 | tozasertib -0.061 | doramapimod 0.054 | bafetinib -0.068 | [2] -0.11 | nilotinib 0.067 | [3] -0.329 | dasatinib 0.176 | [4] -0.047 | [5] -0.158 | quisinostat -0.008 | tipifarnib 0.177 | [6] 0.008 | [7] 0.059 | [8] 0.067

VAV1 (UniProt P15498)
Sequence of UniProt P15498 (P15498 whole entry, looked up): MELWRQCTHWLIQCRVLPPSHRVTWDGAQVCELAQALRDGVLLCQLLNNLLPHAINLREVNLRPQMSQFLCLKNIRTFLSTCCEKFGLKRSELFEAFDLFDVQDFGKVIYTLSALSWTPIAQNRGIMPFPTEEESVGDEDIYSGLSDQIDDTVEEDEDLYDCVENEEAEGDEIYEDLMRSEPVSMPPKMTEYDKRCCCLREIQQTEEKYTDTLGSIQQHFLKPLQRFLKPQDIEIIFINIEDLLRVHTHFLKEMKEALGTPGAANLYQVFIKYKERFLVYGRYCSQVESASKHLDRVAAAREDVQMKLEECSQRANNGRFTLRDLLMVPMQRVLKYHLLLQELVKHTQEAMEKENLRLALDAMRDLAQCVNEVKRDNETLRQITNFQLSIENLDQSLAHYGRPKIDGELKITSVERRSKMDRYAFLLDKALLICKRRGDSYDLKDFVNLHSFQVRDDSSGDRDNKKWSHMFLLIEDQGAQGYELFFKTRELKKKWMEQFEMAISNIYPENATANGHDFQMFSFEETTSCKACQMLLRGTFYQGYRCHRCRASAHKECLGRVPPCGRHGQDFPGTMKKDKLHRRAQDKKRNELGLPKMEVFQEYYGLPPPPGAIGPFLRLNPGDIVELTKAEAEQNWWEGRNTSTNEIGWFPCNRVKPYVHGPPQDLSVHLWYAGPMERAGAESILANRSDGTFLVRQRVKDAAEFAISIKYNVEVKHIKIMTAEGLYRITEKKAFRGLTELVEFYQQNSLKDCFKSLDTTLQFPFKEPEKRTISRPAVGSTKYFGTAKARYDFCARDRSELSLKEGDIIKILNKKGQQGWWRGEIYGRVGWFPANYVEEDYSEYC
inactive: lapatinib 0 | pictilisib 0.012 | crizotinib -0.059 | [1] -0.057 | duvelisib 0.071 | gandotinib -0.02 | tozasertib 0.011 | doramapimod -0.044 | bafetinib -0.087 | [2] 0.066 | nilotinib 0.022 | [3] -0.031 | dasatinib 0.007 | [4] 0.009 | [5] 0.04 | quisinostat 0.022 | tipifarnib 0 | [6] -0.018 | [7] 0.007 | [8] -0.054

WDHD1 (UniProt O75717)
Sequence of UniProt O75717 (O75717 whole entry, looked up): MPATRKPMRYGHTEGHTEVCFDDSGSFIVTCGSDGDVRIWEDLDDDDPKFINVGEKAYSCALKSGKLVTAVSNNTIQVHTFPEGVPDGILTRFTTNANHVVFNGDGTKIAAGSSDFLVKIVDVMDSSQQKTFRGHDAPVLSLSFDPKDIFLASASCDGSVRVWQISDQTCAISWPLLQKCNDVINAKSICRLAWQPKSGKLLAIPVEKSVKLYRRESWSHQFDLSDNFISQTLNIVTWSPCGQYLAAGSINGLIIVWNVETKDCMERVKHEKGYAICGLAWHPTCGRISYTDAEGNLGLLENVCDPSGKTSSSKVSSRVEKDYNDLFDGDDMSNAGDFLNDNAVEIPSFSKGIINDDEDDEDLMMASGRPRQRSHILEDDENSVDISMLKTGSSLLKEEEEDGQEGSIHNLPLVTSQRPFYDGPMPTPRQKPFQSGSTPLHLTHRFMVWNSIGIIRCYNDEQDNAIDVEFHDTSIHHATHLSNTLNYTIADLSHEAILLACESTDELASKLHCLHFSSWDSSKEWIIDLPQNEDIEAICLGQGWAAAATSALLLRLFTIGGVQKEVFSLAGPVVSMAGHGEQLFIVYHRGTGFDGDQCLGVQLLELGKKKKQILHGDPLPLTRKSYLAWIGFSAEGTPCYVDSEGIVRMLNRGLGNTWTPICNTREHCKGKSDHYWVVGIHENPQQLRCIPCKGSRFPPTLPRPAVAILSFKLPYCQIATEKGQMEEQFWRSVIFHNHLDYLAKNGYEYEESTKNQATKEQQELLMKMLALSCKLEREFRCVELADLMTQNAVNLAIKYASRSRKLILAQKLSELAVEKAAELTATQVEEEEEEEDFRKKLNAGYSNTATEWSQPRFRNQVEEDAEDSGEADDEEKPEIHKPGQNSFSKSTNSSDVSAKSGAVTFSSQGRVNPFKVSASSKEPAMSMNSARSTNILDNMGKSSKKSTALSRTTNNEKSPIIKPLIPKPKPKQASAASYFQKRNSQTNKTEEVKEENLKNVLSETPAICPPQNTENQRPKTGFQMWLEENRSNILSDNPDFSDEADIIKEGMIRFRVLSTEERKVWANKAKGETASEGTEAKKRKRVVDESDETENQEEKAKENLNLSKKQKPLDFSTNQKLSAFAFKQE
inactive: lapatinib -0.017 | pictilisib -0.025 | crizotinib -0.035 | [1] 0.077 | duvelisib 0.007 | gandotinib -0.082 | tozasertib -0.043 | doramapimod 0.011 | bafetinib 0.023 | [2] -0.037 | nilotinib -0.008 | [3] 0.026 | dasatinib -0.023 | [4] 0.012 | [5] 0.01 | quisinostat -0.029 | tipifarnib -0.01 | [6] 0.008 | [7] 0.013 | [8] 0.01

ZNF318 (UniProt Q5VUA4)
inactive: lapatinib 0.031 | pictilisib 0.059 | crizotinib 0.023 | [1] -0.008 | duvelisib 0.046 | gandotinib -0.021 | tozasertib -0.019 | doramapimod -0.01 | bafetinib -0.086 | [2] 0.112 | nilotinib 0.043 | [3] -0.05 | dasatinib -0.104 | [4] -0.034 | [5] -0.002 | quisinostat 0.088 | tipifarnib -0.065 | [6] -0.004 | [7] -0.078 | [8] -0.028

USP16 (UniProt Q9Y5T5)
Sequence of UniProt Q9Y5T5 (Q9Y5T5 whole entry, looked up): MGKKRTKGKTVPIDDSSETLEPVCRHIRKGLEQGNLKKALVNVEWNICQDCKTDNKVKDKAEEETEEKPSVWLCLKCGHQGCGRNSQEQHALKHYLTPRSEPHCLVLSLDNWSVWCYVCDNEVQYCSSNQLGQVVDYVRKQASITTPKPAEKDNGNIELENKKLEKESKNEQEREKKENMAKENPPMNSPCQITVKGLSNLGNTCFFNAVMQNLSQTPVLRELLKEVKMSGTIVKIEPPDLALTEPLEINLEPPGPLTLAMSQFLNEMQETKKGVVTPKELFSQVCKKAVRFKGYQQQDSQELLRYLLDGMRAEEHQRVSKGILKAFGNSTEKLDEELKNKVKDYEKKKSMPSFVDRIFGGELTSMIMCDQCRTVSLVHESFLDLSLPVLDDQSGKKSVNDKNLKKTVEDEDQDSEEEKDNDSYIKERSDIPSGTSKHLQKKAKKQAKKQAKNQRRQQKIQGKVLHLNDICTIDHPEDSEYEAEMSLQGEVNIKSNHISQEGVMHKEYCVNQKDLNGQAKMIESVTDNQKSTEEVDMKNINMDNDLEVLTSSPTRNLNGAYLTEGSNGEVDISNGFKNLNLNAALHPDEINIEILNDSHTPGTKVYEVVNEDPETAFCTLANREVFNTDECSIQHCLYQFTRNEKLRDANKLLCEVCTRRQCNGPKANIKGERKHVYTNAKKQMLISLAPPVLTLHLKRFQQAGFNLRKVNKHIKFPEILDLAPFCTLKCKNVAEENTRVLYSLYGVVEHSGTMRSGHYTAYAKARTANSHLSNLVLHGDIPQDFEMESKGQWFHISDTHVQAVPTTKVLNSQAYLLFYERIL
inactive: lapatinib 0.003 | pictilisib -0.049 | crizotinib -0.018 | [1] 0.003 | duvelisib 0.049 | gandotinib -0.039 | tozasertib 0.006 | doramapimod -0.017 | bafetinib -0.037 | [2] 0.035 | nilotinib 0.016 | [3] 0.005 | dasatinib 0.053 | [4] 0.014 | [5] 0.041 | quisinostat -0.014 | tipifarnib 0.016 | [6] 0.011 | [7] 0.023 | [8] 0.012

ZC3HC1 (UniProt Q86WB0)
inactive: lapatinib 0.042 | pictilisib 0.001 | crizotinib 0.023 | duvelisib 0.013 | gandotinib -0.082 | tozasertib -0.036 | doramapimod 0.025 | bafetinib -0.019 | [2] -0.094 | nilotinib -0.013 | [3] -0.005 | dasatinib 0.029 | [4] 0.007 | [5] -0.009 | quisinostat -0.033 | tipifarnib -0.03 | [6] 0.025 | [7] 0.017 | [8] 0.024
active: [1] 0.222

USP8 (UniProt P40818)
Sequence of UniProt P40818 (P40818 whole entry, looked up): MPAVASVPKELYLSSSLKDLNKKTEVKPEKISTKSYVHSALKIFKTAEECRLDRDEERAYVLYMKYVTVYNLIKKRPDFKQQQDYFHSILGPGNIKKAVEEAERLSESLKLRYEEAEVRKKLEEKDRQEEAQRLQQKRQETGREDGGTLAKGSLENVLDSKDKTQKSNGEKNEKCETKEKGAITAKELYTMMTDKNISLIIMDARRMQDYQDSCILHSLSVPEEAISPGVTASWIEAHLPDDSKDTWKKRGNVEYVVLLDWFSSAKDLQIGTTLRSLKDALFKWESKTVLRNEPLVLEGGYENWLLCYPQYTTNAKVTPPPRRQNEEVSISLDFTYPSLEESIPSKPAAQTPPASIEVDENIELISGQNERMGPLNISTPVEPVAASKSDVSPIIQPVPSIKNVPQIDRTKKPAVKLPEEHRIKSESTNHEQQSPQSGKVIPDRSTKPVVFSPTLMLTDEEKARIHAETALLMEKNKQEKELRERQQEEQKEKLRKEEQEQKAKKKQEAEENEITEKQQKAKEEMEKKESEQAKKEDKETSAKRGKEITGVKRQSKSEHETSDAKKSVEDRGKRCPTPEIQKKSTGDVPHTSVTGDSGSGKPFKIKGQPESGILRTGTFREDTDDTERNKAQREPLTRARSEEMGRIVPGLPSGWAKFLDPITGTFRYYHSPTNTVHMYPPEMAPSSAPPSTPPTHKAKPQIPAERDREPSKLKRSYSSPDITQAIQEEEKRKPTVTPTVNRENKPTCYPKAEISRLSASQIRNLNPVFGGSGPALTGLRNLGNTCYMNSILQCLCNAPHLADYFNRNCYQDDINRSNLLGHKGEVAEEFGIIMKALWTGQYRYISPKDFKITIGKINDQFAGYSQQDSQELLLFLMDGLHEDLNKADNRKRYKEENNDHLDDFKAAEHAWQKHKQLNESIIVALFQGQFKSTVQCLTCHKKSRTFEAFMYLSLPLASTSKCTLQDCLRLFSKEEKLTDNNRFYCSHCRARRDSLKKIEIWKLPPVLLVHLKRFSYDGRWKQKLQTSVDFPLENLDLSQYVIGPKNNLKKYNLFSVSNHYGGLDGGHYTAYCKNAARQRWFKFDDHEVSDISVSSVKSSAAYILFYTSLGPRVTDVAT
inactive: lapatinib -0.011 | pictilisib -0.048 | crizotinib -0.009 | [1] 0.002 | duvelisib -0.023 | gandotinib -0.077 | tozasertib -0.013 | doramapimod 0.001 | bafetinib -0.026 | [2] 0.017 | nilotinib -0.014 | [3] -0.007 | dasatinib 0.005 | [4] 0.042 | [5] 0.024 | quisinostat -0.015 | tipifarnib -0.01 | [6] 0.016 | [7] -0.016 | [8] 0.026

ZC2HC1A (UniProt Q96GY0)
inactive: lapatinib 0.004 | pictilisib 0.056 | crizotinib -0.009 | [1] -0.082 | duvelisib 0 | gandotinib 0.053 | tozasertib 0.007 | doramapimod -0.021 | bafetinib 0.052 | [2] 0.103 | nilotinib 0 | [3] 0.005 | dasatinib -0.085 | [4] 0.002 | [5] 0.1 | quisinostat -0.082 | tipifarnib -0.02 | [6] -0.014 | [7] 0.04 | [8] -0.092

VPS28 (UniProt Q9UK41)
Sequence of UniProt Q9UK41 (Q9UK41 whole entry, looked up): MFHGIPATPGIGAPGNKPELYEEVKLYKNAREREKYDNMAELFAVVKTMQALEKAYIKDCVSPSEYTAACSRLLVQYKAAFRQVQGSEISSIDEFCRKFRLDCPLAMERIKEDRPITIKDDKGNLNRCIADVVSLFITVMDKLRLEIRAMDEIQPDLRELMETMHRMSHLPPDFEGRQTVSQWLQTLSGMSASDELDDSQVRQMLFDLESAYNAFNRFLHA
inactive: lapatinib 0.038 | pictilisib -0.005 | crizotinib 0.051 | [1] -0.132 | duvelisib -0.032 | gandotinib 0.018 | tozasertib -0.03 | doramapimod -0.005 | bafetinib 0.034 | [2] 0.034 | nilotinib -0.031 | [3] 0.034 | dasatinib 0.021 | [4] 0.004 | [5] 0.086 | quisinostat 0.081 | tipifarnib 0.029 | [6] -0.038 | [7] 0.012 | [8] -0.027

ZC3H13 (UniProt Q5T200)
inactive: lapatinib -0.013 | pictilisib -0.022 | crizotinib -0.057 | [1] 0.039 | duvelisib 0.041 | gandotinib -0.063 | tozasertib 0.062 | doramapimod 0.149 | bafetinib 0.017 | [2] 0.102 | nilotinib -0.033 | [3] 0.137 | dasatinib -0.035 | [4] 0.144 | [5] -0.044 | quisinostat -0.067 | tipifarnib -0.184 | [6] 0.002 | [7] 0.028 | [8] -0.049

ZC3H11A (UniProt O75152)
inactive: lapatinib -0.09 | pictilisib -0.046 | crizotinib -0.071 | [1] 0.222 | duvelisib 0.013 | gandotinib -0.12 | tozasertib 0.016 | doramapimod 0.013 | bafetinib -0.113 | [2] -0.134 | nilotinib -0.021 | [3] -0.006 | dasatinib -0.021 | [4] 0.041 | [5] -0.022 | quisinostat -0.094 | tipifarnib -0.007 | [6] 0 | [7] 0.004 | [8] 0.035

UNC45A (UniProt Q9H3U1)
inactive: lapatinib -0.006 | pictilisib -0.026 | crizotinib -0.045 | [1] 0.019 | duvelisib -0.003 | gandotinib -0.111 | tozasertib 0 | doramapimod 0.027 | bafetinib -0.018 | [2] 0.021 | nilotinib -0.007 | [3] 0.003 | dasatinib -0.051 | [4] 0.018 | [5] 0.016 | quisinostat -0.047 | tipifarnib -0.015 | [6] 0.03 | [7] 0.016 | [8] -0.001

VAV3 isoform 4 (UniProt Q9UKW4)
Sequence of UniProt Q9UKW4 (Q9UKW4 whole entry, looked up): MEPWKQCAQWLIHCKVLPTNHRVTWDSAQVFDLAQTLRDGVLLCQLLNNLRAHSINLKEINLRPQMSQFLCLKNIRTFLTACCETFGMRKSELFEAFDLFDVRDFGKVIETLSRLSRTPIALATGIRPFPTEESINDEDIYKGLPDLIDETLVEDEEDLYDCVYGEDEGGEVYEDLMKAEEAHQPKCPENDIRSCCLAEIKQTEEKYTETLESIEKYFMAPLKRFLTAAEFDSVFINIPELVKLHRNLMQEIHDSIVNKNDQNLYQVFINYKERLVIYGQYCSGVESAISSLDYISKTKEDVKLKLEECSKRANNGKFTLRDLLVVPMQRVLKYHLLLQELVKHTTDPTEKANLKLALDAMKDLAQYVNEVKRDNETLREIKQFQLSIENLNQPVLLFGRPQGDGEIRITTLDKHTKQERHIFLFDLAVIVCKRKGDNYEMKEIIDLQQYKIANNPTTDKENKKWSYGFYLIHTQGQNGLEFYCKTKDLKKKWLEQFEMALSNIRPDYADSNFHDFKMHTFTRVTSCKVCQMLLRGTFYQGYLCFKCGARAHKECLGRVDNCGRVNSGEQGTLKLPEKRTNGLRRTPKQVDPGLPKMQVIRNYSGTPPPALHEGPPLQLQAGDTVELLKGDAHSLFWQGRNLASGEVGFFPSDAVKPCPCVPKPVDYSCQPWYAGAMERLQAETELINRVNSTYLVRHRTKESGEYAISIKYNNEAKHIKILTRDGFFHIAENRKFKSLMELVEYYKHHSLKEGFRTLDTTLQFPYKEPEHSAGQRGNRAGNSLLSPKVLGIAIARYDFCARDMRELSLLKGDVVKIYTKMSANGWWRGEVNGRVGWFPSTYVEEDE
inactive: lapatinib -0.167 | pictilisib -0.057 | crizotinib -0.217 | duvelisib -0.008 | gandotinib 0.135 | tozasertib -0.093 | doramapimod 0.325 | bafetinib 0.023 | [2] 0.242 | nilotinib 0.155 | [3] -0.028 | dasatinib -0.061 | [4] -0.055 | [5] 0.08 | quisinostat 0.121 | tipifarnib -0.012 | [6] -0.017 | [7] -0.054 | [8] 0.038
active: [1] -0.655

VPS33A (UniProt Q96AX1)
inactive: lapatinib 0 | pictilisib -0.005 | crizotinib -0.025 | [1] -0.03 | duvelisib 0.039 | gandotinib -0.043 | tozasertib 0.01 | doramapimod 0 | bafetinib 0.014 | [2] 0.036 | nilotinib -0.007 | [3] -0.004 | dasatinib -0.007 | [4] -0.027 | [5] 0.045 | quisinostat -0.018 | tipifarnib -0.006 | [6] 0.041 | [7] 0.021 | [8] -0.034

Source: the supplement of paper PMC10849652
